This is an account of results in PubChem BioAssay (NCATS).

Records with an inconclusive call do not appear. A number with no mark means an inactive call. Activity calls are given as the source filed them. The call rests on the fitted dose curve; in most records, active means well fitted inhibition curve with a large enough effect; inconclusive means small, poorly fitted or top-dose-only effect; inactive means no such curve, though single readings can be large or run the other way.
On the % scale 0 is the no-effect control and ±100 the full control effect.

The nature of the test: Primary qHTS for small molecule stabilizers of the endoplasmic reticulum resident proteome: Secreted ER Calcium Modulated Protein (SERCaMP) assay (AID 1508630). Conditions: SH-SY5Y GLuc-SERCaMP (Gaussia luciferase released on ER calcium loss) secretion, thapsigargin, luminescence; series mostly up to 38.4 µM. The gist of the method: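 GLuc-SERCaMP-expressing SH-SY5Y cells, pretreated 16 h with compound, are challenged with thapsigargin to empty ER calcium stores; after 4 h, coelenterazine is added directly to the medium and luminescence is imaged.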
(In general: In qHTS, concentration-response curves come from the screen itself.)
In the case of `C=CC(=O)Nc1cc(NC(=O)c2ccc(C)c(NC(=O)c3ccno3)c2)cc(C(F)(F)F)c1`, the outcome was inactive.

In the case of `C[C@H](NCc1ccc(OCc2cccc(F)c2)cc1)C(N)=O`, the result was inactive.

Turning to `C=CCNC1=C2C[C@@H](C)C[C@H](OC)[C@@H](O)[C@@H](C)C=C(C)[C@H](OC(N)=O)[C@@H](OC)C=CC=C(C)C(=O)NC(=CC1=O)C2=O`, the outcome was inactive.

Take `CC(=CC(=O)Nc1ccccc1C(=O)O)c1ccc2ccccc2c1`: the result was inactive.

As for `CN[C@@H]1C[C@H]2O[C@@](C)([C@H]1OC)n1c3ccccc3c3c4c(c5c6ccccc6n2c5c31)C(=O)N[C@H]4O`, the result was inactive.

In the case of `O=C(NCc1ccccc1)[C@H](Cc1ccccc1)NC(=O)[C@@H]1O[C@@H]1C(=O)NCCc1ccc(O)cc1`, the outcome was inactive.

In the case of `C[C@H](NCc1ccc2c(c1)nc(NC(=O)c1ccc(-c3cn[nH]c3)s1)n2CCc1ccccc1)C(C)(C)C`, the outcome was inactive.

For `CC[C@H](CC[C@@H](C)[C@H]1CC[C@H]2[C@@H]3CC=C4C[C@@H](O)CC[C@]4(C)[C@@H]3CC[C@]12C)C(C)C`, the result was inactive.

Regarding `CC[C@H]1OC(=O)[C@H](C)[C@@H](O[C@H]2C[C@@](C)(OC)[C@@H](O)[C@H](C)O2)[C@H](C)[C@@H](O[C@@H]2O[C@H](C)C[C@H](N(C)C)[C@@H]2O)[C@](C)(OC)C[C@@H](C)C(=O)[C@H](C)[C@@H](O)[C@]1(C)O`, the result was inactive.

For the compound `C[C@H](NC(=O)C(C#N)=Cc1cccc(Br)n1)c1ccccc1`, the outcome was inactive.

In the case of `CC(=O)N[C@@H]1[C@H](O[C@@H]2c3ccc(c(Cl)c3)Oc3cc4cc(c3O[C@H]3O[C@H](CO)[C@@H](O)[C@H](O)[C@H]3NC(=O)CCCCCCCC(C)C)Oc3ccc(cc3Cl)C[C@H]3NC(=O)[C@H](N)c5ccc(O)c(c5)Oc5cc(O)cc(c5)[C@H](NC3=O)C(=O)N[C@H]4C(=O)N[C@H]3C(=O)N[C@@H]2C(=O)N[C@@H](C(=O)O)c2cc(O)cc(O[C@H]4O[C@H](CO)[C@@H](O)[C@H](O)[C@H]4O)c2-c2cc3ccc2O)O[C@H](CO)[C@@H](O)[C@@H]1O`, the outcome was inactive.

For `CC(=O)NCC(=O)N1[C@H]2CC[C@H]1c1cc(Nc3ncc(C(F)(F)F)c(NC4CCC4)n3)ccc12`, the result was inactive.

For `COc1cc2c(cc1O)CCC1C2CC[C@@]2(C)C1CC[C@@H]2O` (some centres undefined), the outcome was inactive.

On to `CC(C)(C)[C@H](NC(=O)c1ccc(N)c(Cl)c1)C(=O)N1CCC[C@@H]1C(=O)N[C@H](C#N)CC(=O)O`, for which the activity change, negative = inhibition is 176% [at 3.88 µM].

As to `C=C1CCC2[C@](C)(CO)C(O)CC[C@]2(C)C1CC=C1C(=O)OCC1O` (some centres undefined), the result was inactive.

`CC(=O)OCC(=O)[C@@]1(O)CC[C@H]2[C@@H]3CCC4=CC(=O)CC[C@]4(C)[C@@H]3C(=O)C[C@@]21C`: the outcome was inactive.

`N#CC(=C(N)Sc1ccc(N)cc1)c1ccccc1C(F)(F)F`: the result was inactive.

In the case of `C=C1C[C@@]2(O)O[C@@]3(C[C@H]2C(C)C)[C@H](C)CC[C@H]13`, the result was inactive.

Consider `O=C1NC(=O)[C@@H](c2cn3c4c(cccc24)CCC3)[C@H]1c1c[nH]c2ccccc12`, for which the result was inactive.

On to `CC(C)(O)[C@H]1CC[C@@](C)([C@H]2[C@@H](O)C[C@@]3(C)[C@@H]4C[C@H](O[C@@H]5O[C@H](CO)[C@@H](O)[C@H](O)[C@@H]5O)[C@H]5C(C)(C)[C@@H](O[C@@H]6OC[C@@H](O)[C@H](O)[C@@H]6O)CC[C@@]56C[C@@]46CC[C@]23C)O1`, for which the result was inactive.

As to `CS[C@H]1SC[C@@H]2C(=O)N(C)[C@H](C(C)C)C(=O)OC[C@H](NC(=O)c3cnc4ccccc4n3)C(=O)N[C@H](C)C(=O)N(C)[C@@H]1C(=O)N(C)[C@H](C(C)C)C(=O)OC[C@H](NC(=O)c1cnc3ccccc3n1)C(=O)N[C@H](C)C(=O)N2C`, the outcome was inactive.

Take `CC(C=CC=C(C)C=CC1=C(C)CCCC1(C)C)=CC=CC=C(C)C=CC=C(C)C=CC1=C(C)CCCC1(C)C`: the result was inactive.

Regarding `O=c1c(O)c(-c2ccc(O)c(O)c2)oc2cc(O)ccc12`, the result was inactive.

Turning to `CON=C(C(=O)N[C@@H]1C(=O)N2C(C(=O)O)=C(Cn3ccc(=N)n3CCO)CS[C@H]12)c1csc(N)n1`, the result was inactive.

Regarding `OCC(O)C(O)C(O)CO` (centres undefined), the result was inactive.

On to `CCCNC(=O)[C@H]1O[C@H]1C(=O)N[C@H](C(=O)N1CCC[C@@H]1C(=O)OC)C(C)CC` (some centres undefined), for which the outcome was inactive.

As to `C[C@H](CCC(=O)O)[C@H]1CC[C@H]2[C@@H]3[C@H](O)C[C@@H]4C[C@H](O)CC[C@]4(C)[C@@H]3CC[C@]12C`, the outcome was inactive.

With `C[C@H]1O[C@H](O[C@H]2[C@H](O)[C@@H](O)[C@@H](O[C@H]3[C@H](O)[C@@H](O)C(O)O[C@H]3CO)O[C@H]2CO)[C@H](O)[C@@H](O)[C@H]1N[C@H]1C=C(CO)[C@@H](O)[C@H](O)[C@@H]1O` (some centres undefined), the outcome was inactive.

Take `CC(=O)O[C@H]1C[C@@H]2CC[C@H]3[C@H]4C[C@H]([N+]5(C)CCCCC5)[C@@H](OC(C)=O)[C@@]4(C)CC[C@@H]3[C@@]2(C)C[C@H]1N1CCCCC1`: the outcome was inactive.

For `CON=C(C(=O)N[C@@H]1C(=O)N2C(C(=O)O)=C(CSC(=O)c3ccco3)CS[C@H]12)c1csc(N)n1`, the result was inactive.

As to `O=C(O)[C@H](CC(=O)N1C[C@@H]2CCCC[C@H]2C1)Cc1ccccc1`, the result was inactive.

For `Nc1nc(=O)n([C@H]2CSC(CO)O2)cc1F` (some centres undefined), the result was inactive.

As to `C[C@H]1C[C@H]2[C@@H]3CCC4=CC(=O)C=C[C@]4(C)[C@@H]3C(=O)C[C@]2(C)[C@@]1(O)C(=O)CO`, the result was inactive.

As to `O=C(C[C@@H]1CC=CCCC(=O)O[C@H](c2ccccc2)CNC1=O)NCc1ccc(Cl)cc1`, the result was inactive.

Consider `NC[C@H]1O[C@H](O[C@H]2[C@@H](O)[C@@H](O[C@H]3O[C@H](CO)[C@@H](O)[C@H](N)[C@@H]3O)[C@H](N)C[C@@H]2N)[C@H](N)C[C@H]1O`, for which the result was inactive.

With `O=C(O)C(=O)Nc1cccc(C2=NN=N[N]2)c1`, the outcome was inactive.

On to `C[C@@H]1[C@H](C)CC[C@]2(C(=O)O)CC[C@]3(C)C(=CC[C@@H]4[C@@]5(C)C[C@@H](O)[C@H](O)[C@@](C)(CO)[C@H]5CC[C@]43C)[C@@H]12`, for which the result was inactive.

As to `CC(C)(O)CC[C@@H](O)[C@](C)(O)[C@H]1CC[C@@]2(O)C3=CC(=O)[C@@H]4C[C@@H](O)[C@@H](O)C[C@]4(C)[C@@H]3CC[C@]12C`, the result was inactive.

Turning to `C[C@]12CCC(=O)C=C1[C@@H]1CC1[C@H]1[C@H]3[C@@H]4C[C@H]4[C@@]4(CCC(=O)O4)[C@@]3(C)CC[C@H]12` (some centres undefined), the result was inactive.
